Laboratory results reported in PubChem BioAssay (NCATS).
Results filed as inconclusive are left out. The source made the active and inactive calls. Calls come from the whole dose curve; as a rule, active = well fitted curve in the direction sought with a large enough effect; inconclusive = small, poorly fitted or top-dose-only effect, or another doubt; inactive = no such curve, though single readings can be large; an effect the other way counts as inactive or inconclusive.

Assays:
[1] = Quantitative High-Throughput drug screen in 47 multiple myeloma cell lines against the NCATS MIPE library collection: FR4_PLB cell viability assay (AID 1918924; note: nearly all actives have a fitted effect of over 35% in size)
In short: (§1)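 Inhibition of cell viability is measured here. Each line was plated at 500 cells per well, treated with MIPE 4.0 drugs, kept 48 hours at 37C, then assayed for ATP content by CellTiter-Glo luminescence.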

[2] = Quantitative High-Throughput drug screen in 47 multiple myeloma cell lines against the NCATS MIPE library collection: Delta47_JCRB cell viability assay (AID 1918925; note: nearly all actives have a fitted effect of over 45% in size)
In short: (§2)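 Relative luminescence from CellTiter-Glo served as the viability signal, referenced to DMSO-treated (100%) and cell-free medium (0%) controls. Treatment lasted 48 hours at 37C with 500 cells per well.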

[3] = Quantitative High-Throughput drug screen in 47 multiple myeloma cell lines against the NCATS MIPE library collection: EJM_DSMZ cell viability assay (AID 1918926; note: nearly all actives have a fitted effect of over 30% in size)
In short: as §2

[4] = Quantitative High-Throughput drug screen in 47 multiple myeloma cell lines against the NCATS MIPE library collection: AMO1_DSMZ cell viability assay (AID 1918927; note: nearly all actives have a fitted effect of over 30% in size)
In short: as §2

[5] = Quantitative High-Throughput drug screen in 47 multiple myeloma cell lines against the NCATS MIPE library collection: ARP1_JJKsccF8 cell viability assay (AID 1918928; note: nearly all actives have a fitted effect of over 40% in size)
In short: (§3)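 Myeloma cells at 500 per well in 1536-well format treated with MIPE 4.0 library by pin transfer for 48 h at 37C, 5% CO2. Viability from ATP luminescence (CellTiter-Glo), normalized to DMSO (100%) and media-only (0%) wells.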

[6] = Quantitative High-Throughput drug screen in 47 multiple myeloma cell lines against the NCATS MIPE library collection: ARD_JJKsccE7 cell viability assay (AID 1918929)
In short: as §2

[7] = Quantitative High-Throughput drug screen in 47 multiple myeloma cell lines against the NCATS MIPE library collection: Karpas620_DSMZ cell viability assay (AID 1918959); note: nearly all actives have a fitted effect of over 30% in size
In short: as §1

[8] = Quantitative High-Throughput drug screen in 47 multiple myeloma cell lines against the NCATS MIPE library collection: KMM1_JCRB cell viability assay (AID 1918960); note: nearly all actives have a fitted effect of over 30% in size
In short: as §3

[9] = Quantitative High-Throughput drug screen in 47 multiple myeloma cell lines against the NCATS MIPE library collection: Karpas417_ECACC cell viability assay (AID 1918961); details: Karpas417 myeloma viability, CellTiter-Glo ATP luminescence, 48 h; viability (% of DMSO): at 45.8 µM (top of the series)
In short: (§4)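 qHTS of the MIPE 4.0 collection: 500 myeloma cells/well, 48 h drug exposure at 37C in 5% CO2, then CellTiter-Glo for 5 min at room temperature before luminescence reading.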

[10] = Quantitative High-Throughput drug screen in 47 multiple myeloma cell lines against the NCATS MIPE library collection: KHM11_PLB cell viability assay (AID 1918962); note: nearly all actives have a fitted effect of over 35% in size
In short: as §1

[11] = Quantitative High-Throughput drug screen in 47 multiple myeloma cell lines against the NCATS MIPE library collection: INA6_PLB cell viability assay (AID 1918965; note: nearly all actives have a fitted effect of over 55% in size)
In short: as §4

[12] = Quantitative High-Throughput drug screen in 47 multiple myeloma cell lines against the NCATS MIPE library collection: JJN3_DSMZ cell viability assay (AID 1918966; note: nearly all actives have a fitted effect of over 50% in size)
In short: as §2

[13] = Quantitative High-Throughput drug screen in 47 multiple myeloma cell lines against the NCATS MIPE library collection: H1112_PLB cell viability assay (AID 1918967; note: nearly all actives have a fitted effect of over 30% in size)
In short: as §2

[14] = Quantitative High-Throughput drug screen in 47 multiple myeloma cell lines against the NCATS MIPE library collection: Karpas25_ECACC cell viability assay (AID 1918968; note: nearly all actives have a fitted effect of over 35% in size)
In short: as §2

[15] = Quantitative High-Throughput drug screen in 47 multiple myeloma cell lines against the NCATS MIPE library collection: KMS27_JCRB cell viability assay (AID 1918970); note: nearly all actives have a fitted effect of over 30% in size
In short: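 Viability inhibition screen, 48 h compound exposure, luminescent ATP read-out.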

[16] = Quantitative High-Throughput drug screen in 47 multiple myeloma cell lines against the NCATS MIPE library collection: KMS12BM_JCRB cell viability assay (AID 1918971); note: nearly all actives have a fitted effect of over 35% in size
In short: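 Steps: seed 500 cells per well; pin-transfer MIPE 4.0 library; incubate 48 h at 37C, 5% CO2, humidified; add CellTiter-Glo, 5 min room temperature; read luminescence.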

[17] = Quantitative High-Throughput drug screen in 47 multiple myeloma cell lines against the NCATS MIPE library collection: KMS12PE_JCRB cell viability assay (AID 1918972); note: nearly all actives have a fitted effect of over 30% in size
In short: as §4

[18] = Quantitative High-Throughput drug screen in 47 multiple myeloma cell lines against the NCATS MIPE library collection: KMS20_JCRB cell viability assay (AID 1918973); note: nearly all actives have a fitted effect of over 45% in size
In short: as §2

[19] = Quantitative High-Throughput drug screen in 47 multiple myeloma cell lines against the NCATS MIPE library collection: JIM3_ECACC cell viability assay (AID 1918963; note: nearly all actives have a fitted effect of over 35% in size)
In short: as §1

[20] = Quantitative High-Throughput drug screen in 47 multiple myeloma cell lines against the NCATS MIPE library collection: JIM1_ECACC cell viability assay (AID 1918964)
In short: as §2
Potency is the fitted concentration of half-maximal effect.

NC(=O)Nc1cc(-c2cccc(F)c2)sc1C(=O)N[C@H]1CCCNC1
Potency [1]: 0.0833 µM (active) | Potency [2]: 0.105 µM (active) | Potency [3]: 0.296 µM (active) | Potency [4]: 0.662 µM (active) | Potency [5]: 3.72 µM (active) | Potency [6]: 0.526 µM (active) | Potency [7]: 3.72 µM (active) | Potency [8]: 0.187 µM (active) | Potency [9]: 0.0833 µM (active) | Potency [10]: 0.0743 µM (active) | Potency [11]: 0.059 µM (active) | Potency [12]: 1.32 µM (active) | Potency [13]: 1.48 µM (active) | Potency [14]: 0.59 µM (active) | Potency [15]: 0.59 µM (active) | Potency [16]: 0.662 µM (active) | Potency [17]: 0.469 µM (active) | Potency [18]: 0.662 µM (active)

Cc1ccc(C(N)=O)cc1Nc1nccc(-c2cn(C(C)C)c3cnccc23)n1
Potency [1]: 9.35 µM (active) | Potency [2]: 3.32 µM (active) | Potency [3]: 7.43 µM (active) | Potency [4]: 2.64 µM (active) | Potency [5]: 6.62 µM (active) | Potency [6]: 3.72 µM (active) | Potency [7]: 6.62 µM (active) | Potency [8]: 4.18 µM (active) | Potency [9]: 2.96 µM (active) | Potency [10]: 3.32 µM (active) | Potency [19]: 5.26 µM (active) | Potency [20]: 2.35 µM (active) | Potency [11]: 2.64 µM (active) | Potency [12]: 4.69 µM (active) | Potency [13]: 3.32 µM (active) | Potency [14]: 3.72 µM (active) | Potency [15]: 3.32 µM (active) | Potency [16]: 16.6 µM (active) | Potency [17]: 5.9 µM (active) | Potency [18]: 4.18 µM (active)

CC(C)c1ccc(Cn2ccc3c4c(N)nc(NC5CC5)nc4ccc32)cc1
Potency [1]: 4.18 µM (active) | Potency [2]: 3.32 µM (active) | Potency [3]: 14.8 µM (active) | Potency [4]: 0.935 µM (active) | Potency [5]: 4.18 µM (active) | Potency [6]: 3.32 µM (active) | Potency [7]: 1.05 µM (active) | Potency [8]: 2.35 µM (active) | Potency [9]: 10.5 µM (active) | Potency [10]: 14.8 µM (active) | Potency [19]: 0.148 µM (active) | Potency [12]: 8.33 µM (active) | Potency [13]: 9.35 µM (active) | Potency [14]: 5.9 µM (active) | Potency [15]: 0.372 µM (active) | Potency [16]: 7.43 µM (active) | Potency [17]: 0.833 µM (active) | Potency [18]: 3.72 µM (active)

O=C(c1ccc(Nc2nccc(-c3cc4ccccc4s3)n2)cc1)N1CCC(N2CCCC2)CC1
Potency [1]: 13.2 µM (active) | Potency [2]: 2.96 µM (active) | Potency [3]: 18.7 µM (active) | Potency [4]: 7.43 µM (active) | Potency [5]: 13.2 µM (active) | Potency [6]: 9.35 µM (active) | Potency [7]: 4.18 µM (active) | Potency [8]: 5.9 µM (active) | Potency [9]: 2.09 µM (active) | Potency [10]: 3.72 µM (active) | Potency [20]: 4.69 µM (active) | Potency [11]: 1.66 µM (active) | Potency [12]: 16.6 µM (active) | Potency [13]: 7.43 µM (active) | Potency [15]: 4.18 µM (active) | Potency [16]: 13.2 µM (active) | Potency [17]: 1.87 µM (active) | Potency [18]: 1.32 µM (active)

CC(=O)SC[C@@H](C)C(=O)N1CCC[C@H]1C(=O)N[C@@H](Cc1ccccc1)C(=O)O
Potency [1]: inactive | Potency [2]: inactive | Potency [3]: inactive | Potency [4]: inactive | Potency [5]: inactive | Potency [6]: inactive | Potency [7]: inactive | Potency [8]: inactive | Potency [9]: inactive | Potency [10]: inactive | Potency [11]: inactive | Potency [14]: inactive | Potency [16]: inactive | Potency [17]: inactive

c1nc2nc(Nc3ccc(N4CCOCC4)cc3)nc(NC3CCCCC3)c2[nH]1
Potency [1]: 26.4 µM (active) | Potency [2]: 6.62 µM (active) | Potency [3]: 14.8 µM (active) | Potency [4]: 4.69 µM (active) | Potency [5]: 14.8 µM (active) | Potency [6]: 3.32 µM (active) | Potency [7]: 6.62 µM (active) | Potency [8]: 4.69 µM (active) | Potency [9]: 0.743 µM (active) | Potency [10]: 14.8 µM (active) | Potency [19]: 3.72 µM (active) | Potency [11]: 2.96 µM (active) | Potency [12]: 18.7 µM (active) | Potency [13]: 5.9 µM (active) | Potency [14]: 5.26 µM (active) | Potency [15]: 5.9 µM (active) | Potency [16]: 20.9 µM (active) | Potency [17]: 1.66 µM (active) | Potency [18]: 4.69 µM (active)

Cn1c2ccccc2c2c3c(c4c5ccccc5n(CCC#N)c4c21)CNC3=O
Potency [1]: 4.69 µM (active) | Potency [2]: 1.48 µM (active) | Potency [3]: 2.96 µM (active) | Potency [4]: 0.935 µM (active) | Potency [5]: 7.43 µM (active) | Potency [6]: 2.35 µM (active) | Potency [7]: 2.35 µM (active) | Potency [8]: 0.935 µM (active) | Potency [9]: 0.148 µM (active) | Potency [10]: 0.833 µM (active) | Potency [19]: 6.62 µM (active) | Potency [20]: 0.526 µM (active) | Potency [11]: 0.0833 µM (active) | Potency [12]: 3.32 µM (active) | Potency [13]: 2.09 µM (active) | Potency [14]: 1.87 µM (active) | Potency [16]: 16.6 µM (active) | Potency [17]: 2.35 µM (active) | Potency [18]: 1.48 µM (active)

CC(C)c1nn(-c2c(Cl)cccc2Cl)c2nc(Cc3ccc(OCCO)cc3)[nH]c(=O)c12
Potency [1]: 0.105 µM (active) | Potency [2]: 0.166 µM (active) | Potency [3]: 0.132 µM (active) | Potency [4]: inactive | Potency [5]: 0.118 µM (active) | Potency [6]: inactive | Potency [7]: inactive | Potency [8]: inactive | Potency [9]: inactive | Potency [10]: 0.148 µM (active) | Potency [19]: 0.166 µM (active) | Potency [11]: 0.0833 µM (active) | Potency [12]: 0.0833 µM (active) | Potency [13]: 0.235 µM (active) | Potency [14]: 0.0372 µM (active) | Potency [15]: inactive | Potency [16]: 0.0743 µM (active) | Potency [17]: inactive | Potency [18]: 0.166 µM (active)

C=CC(=O)Nc1cc2c(Nc3ccc(F)c(Cl)c3)ncnc2cc1C#CC(C)(C)N1CCN(C)CC1
Potency [1]: 3.72 µM (active) | Potency [2]: 0.469 µM (active) | Potency [3]: 2.09 µM (active) | Potency [4]: 0.662 µM (active) | Potency [5]: 5.9 µM (active) | Potency [6]: 1.05 µM (active) | Potency [7]: 0.59 µM (active) | Potency [8]: 1.48 µM (active) | Potency [9]: 0.59 µM (active) | Potency [10]: 2.09 µM (active) | Potency [19]: 1.66 µM (active) | Potency [11]: 0.418 µM (active) | Potency [12]: 5.26 µM (active) | Potency [13]: 1.87 µM (active) | Potency [14]: 0.526 µM (active) | Potency [15]: 0.833 µM (active) | Potency [16]: 0.332 µM (active) | Potency [17]: 0.833 µM (active) | Potency [18]: 0.296 µM (active)
